Results reported in PubChem BioAssay (Tox21).
Values joined by “and” are separate entries in the source; they are usually repeats but may differ in a detail not shown here. Identical values can stand only once. Inconclusive results are not listed. Active and inactive are the calls of the source. Unless noted, calls come from the whole dose curve; as a rule, active = well fitted curve in the direction sought with a large enough effect in the repeat runs; inconclusive = weak or mixed curves; inactive = no such curve, though single readings can be large; an effect the other way counts as inactive or inconclusive.

Experiments:
[1] = qHTS assay to identify aromatase inhibitors - cell viability counter screen (AID 743084);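 note: cells stimulated with testosterone during compound exposure; nearly all actives have a fitted effect of over 55% in size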; note: potency is the fitted concentration of half-maximal effect
[2] = target: Aryl hydrocarbon receptor (Homo sapiens) (UniProt P35869); assay: qHTS assay to identify small molecule that activate the aryl hydrocarbon receptor (AhR) signaling pathway (AID 743085); note: nearly all actives have a fitted effect of over 15% in size; note: potency is the fitted concentration of half-maximal effect;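 for activation: HG2L7.5c1 human HepG2 liver cells with stably integrated DRE-driven firefly reporter; series mostly up to about 70 µM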
Method in brief: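 Steps: seed HepG2-AhR-luc cells; allow 5 h at 37C; pin-transfer test compound or vehicle; incubate 24 h at 37C; add viability dye (30 min, 37C) and read fluorescence; add luciferase substrate (30 min, RT) and read luminescence.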

[3] = qHTS assay to identify small molecule that activate the aryl hydrocarbon receptor (AhR) signaling pathway - cell viability counter screen (AID 743086); note: nearly all actives have a fitted effect of over 45% in size; note: potency is the fitted concentration of half-maximal effect
Method in brief: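 Cytotoxicity counter screen: CellTiter-Fluor signal (30 min, 37 C) in 4000 HepG2 cells/well carrying the DRE-luciferase reporter, following 24 h compound exposure at 37 C.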

[4] = qHTS assay to identify small molecule antagonists of the peroxisome proliferator-activated receptor gamma (PPARg) signaling pathway - cell viability counter screen (AID 743194); note: nearly all actives have a fitted effect of over 55% in size
Method in brief: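 Viability was measured as CellTiter-Glo luminescence in GeneBLAzer PPARg UAS-bla HEK293H cells. These cells had been exposed 17 h at 37 C to compounds together with rosiglitazone at 50 nM final, with the beta-lactamase readout taken in the same wells.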

[5] = qHTS assay for small molecule activators of the heat shock response signaling pathway - cell viability counter screen (AID 743209); note: nearly all actives have a fitted effect of over 50% in size
Method in brief: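 Counter screen for cytotoxicity in HeLa HSE-bla reporter cells. Treatment was 5 h at 37 C; viability was detected by luminescent ATP assay (CellTiter-Glo) in the same wells as the beta-lactamase read.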

[6] = qHTS assay for small molecule activators of the heat shock response signaling pathway (AID 743210; active = well fitted activation curve with a large enough effect in the signal ratio in the repeat runs, with a control signal flat, not every such curve was filed as active; the % refers to the signal ratio;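 note: HeLa cells with beta-lactamase reporter driven by heat shock elements; series mostly up to about 63 µM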)
Method in brief: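 In HSE-bla HeLa cells, 5 h compound incubation (37 C) precedes addition of LiveBLAzer B/G substrate; after 2.5 h at room temperature, fluorescence intensity indicates reporter induction.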

[7] = qHTS assay to identify small molecule agonists of the peroxisome proliferator-activated receptor delta (PPARd) signaling pathway - cell viability counter screen (AID 743211); note: nearly all actives have a fitted effect of over 55% in size; note: potency is the fitted concentration of half-maximal effect
Method in brief: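 Viability of GeneBLAzer PPARd UAS-bla HEK293H cells was assessed after 17 h compound incubation at 37C, using CellTiter-Glo reagent added after the reporter read and luminescence recorded 30 min later.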

[8] = target: Peroxisome proliferator-activated receptor delta (Homo sapiens) (UniProt Q03181); assay: qHTS assay to identify small molecule agonists of the peroxisome proliferator-activated receptor delta (PPARd) signaling pathway (AID 743212; calls by dose curve)
Method in brief: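 HEK293H UAS-bla reporter cells, human PPARd system; compounds delivered in DMSO after 5 h plating, then at 37 C. Beta-lactamase FRET read, 2 h RT substrate step.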

[9] = qHTS assay to identify small molecule agonists of the farnesoid-X-receptor (FXR) signaling pathway - cell viability counter screen (AID 743218); note: nearly all actives have a fitted effect of over 45% in size; note: potency is the fitted concentration of half-maximal effect
Method in brief: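 After 16 h at 37 C with test compounds, FXR-bla HEK 293T cells were given LiveBLAzer B/G substrate for 2 h at RT and then CellTiter-Glo; luminescence was taken after 30 min.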

[10] = target: Bile acid receptor (Homo sapiens) (UniProt Q96RI1); assay: qHTS assay to identify small molecule agonists of the farnesoid-X-receptor (FXR) signaling pathway (AID 743220; active = well fitted activation curve with a large enough effect in the signal ratio in the repeat runs, not every such curve was filed as active; the % refers to the signal ratio)
Method in brief: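 Beta-lactamase reporter under UAS control in GeneBLAzer FXR HEK 293T cells (5000/well) measured with LiveBLAzer FRET substrate after 2 h at room temperature. Compound exposure lasted 16 h at 37C.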

[11] = qHTS assay to identify small molecule antagonists of the farnesoid-X-receptor (FXR) signaling pathway - cell viability counter screen (AID 743221; active = well fitted cell-killing curve with a large enough effect in the repeat runs, not every such curve was filed as active; note: nearly all actives have a fitted effect of over 50% in size)
Method in brief: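 Quantitative HTS of the Tox21 10K library run in parallel with the beta-lactamase reporter read. HEK 293T cells carrying a UAS-driven bla reporter got compound and 50 uM CDCA (final) for 16 h; ATP-based luminescence followed.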

[12] = target: Vitamin D3 receptor (Homo sapiens) (UniProt P11473); assay: qHTS assay to identify small molecule agonists of the vitamin D receptor (VDR) signaling pathway (AID 743222; calls by dose curve)
Method in brief: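 VDR-bla cells were seeded, left 4 h, treated with compounds in DMSO for 16 h, incubated 2 h at RT with B/G FRET substrate, and read for fluorescence.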

[13] = target: Peroxisome proliferator-activated receptor gamma (Homo sapiens) (UniProt P37231); assay: qHTS assay to identify small molecule agonists of the peroxisome proliferator-activated receptor gamma (PPARg) signaling pathway (AID 743094; active = well fitted activation curve with a large enough effect in the signal ratio in the repeat runs, not every such curve was filed as active; the % refers to the signal ratio)
Method in brief: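 Following 5 h plating at 37C, PPARg-bla HEK293H cells receive compound or DMSO for 17 h; fluorescence intensity is recorded after LiveBLAzer B/G loading for 1 h at room temperature.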

[14] = target: Peroxisome proliferator-activated receptor gamma (Homo sapiens) (UniProt P37231); assay: qHTS assay to identify small molecule antagonists of the peroxisome proliferator-activated receptor gamma (PPARg) signaling pathway (AID 743191; calls by dose curve; note: nearly all actives have a fitted effect of over 30% in size; note: potency is the fitted concentration of half-maximal effect)
Method in brief: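 Beta-lactamase reporter under UAS control in HEK293H PPARg-bla cells; compound treatment 17 h at 37C. Read-out: fluorescence intensity after 1 h room-temperature incubation with LiveBLAzer B/G FRET substrate.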

[15] = qHTS assay for small molecule agonists of the antioxidant response element (ARE) signaling pathway (AID 743202; active = well fitted activation curve with a large enough effect in the signal ratio in the repeat runs, not every such curve was filed as active; the % refers to the signal ratio; note: potency is the fitted concentration of half-maximal effect)
Method in brief: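 An ARE-responsive beta-lactamase gene stably integrated in HepG2 cells serves as reporter. After 5 h plating and 16 h compound incubation at 37 C, fluorescence of the B/G FRET substrate was measured.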

[16] = qHTS assay for small molecule agonists of the antioxidant response element (ARE) signaling pathway - cell viability counter screen (AID 743203; calls by dose curve; note: nearly all actives have a fitted effect of over 55% in size; note: potency is the fitted concentration of half-maximal effect)
Method in brief: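 Compounds in DMSO were pinned onto ARE-bla HepG2 cells plated 5 hrs earlier at 2,000 cells/well. Sixteen hours later at 37C/5% CO2, CellTiter-Glo was added and luminescence measured after 30 min at room temperature.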

[17] = qHTS assay to identify small molecule antagonists of the peroxisome proliferator-activated receptor delta (PPARd) signaling pathway - cell viability counter screen (AID 743213); note: nearly all actives have a fitted effect of over 50% in size
Method in brief: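 PPARd-bla HEK293H cells were treated with compounds plus agonist L165041 (300 nM final) for 17 h at 37 C. Viability was then read in the same wells by CellTiter-Glo luminescence after 30 min at room temperature.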

[18] = target: Peroxisome proliferator-activated receptor delta (Homo sapiens) (UniProt Q03181); assay: qHTS assay to identify small molecule antagonists of the peroxisome proliferator-activated receptor delta (PPARd) signaling pathway (AID 743215; active = well fitted inhibition curve with a large enough effect in the signal ratio in the repeat runs, not every such curve was filed as active; the % refers to the signal ratio;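 note: cells stimulated with agonist L165041 at 300 nM final during compound exposure; series mostly up to about 62 µM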)
Method in brief: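 With L165041 present at 300 nM final, compounds were incubated 17 h at 37 C on PPARd UAS-bla HEK293H cells. A FRET-based beta-lactamase substrate was then applied for 2 h at room temperature and fluorescence intensity recorded.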

[19] = target: Bile acid receptor (Homo sapiens) (UniProt Q96RI1); assay: qHTS assay to identify small molecule antagonists of the farnesoid-X-receptor (FXR) signaling pathway (AID 743217; active = well fitted inhibition curve with a large enough effect in the signal ratio in the repeat runs, not every such curve was filed as active; the % refers to the signal ratio)
Method in brief: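 In this cell-based antagonist screen, inhibition of CDCA-driven (50 uM final) UAS-beta-lactamase expression in HEK 293T cells was measured by FRET fluorescence following 16 h compound exposure at 37 °C.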

[20] = target: Vitamin D3 receptor (Homo sapiens) (UniProt P11473); assay: qHTS assay to identify small molecule antagonists of the vitamin D receptor (VDR) signaling pathway (AID 743223; active = well fitted inhibition curve with a large enough effect in the signal ratio in the repeat runs, not every such curve was filed as active; the % refers to the signal ratio)
Method in brief: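 Fluorescence from LiveBLAzer B/G FRET substrate, read after 2 h at room temperature, reflects beta-lactamase reporter activity in VDR-bla cells treated 16 h at 37C with compounds and agonist 1alpha,25-dihydroxyvitamin D3 (3 nM final).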

Measured: Potency

Peroxisome proliferator-activated receptor gamma (Homo sapiens), sequence (P37231 whole entry, looked up): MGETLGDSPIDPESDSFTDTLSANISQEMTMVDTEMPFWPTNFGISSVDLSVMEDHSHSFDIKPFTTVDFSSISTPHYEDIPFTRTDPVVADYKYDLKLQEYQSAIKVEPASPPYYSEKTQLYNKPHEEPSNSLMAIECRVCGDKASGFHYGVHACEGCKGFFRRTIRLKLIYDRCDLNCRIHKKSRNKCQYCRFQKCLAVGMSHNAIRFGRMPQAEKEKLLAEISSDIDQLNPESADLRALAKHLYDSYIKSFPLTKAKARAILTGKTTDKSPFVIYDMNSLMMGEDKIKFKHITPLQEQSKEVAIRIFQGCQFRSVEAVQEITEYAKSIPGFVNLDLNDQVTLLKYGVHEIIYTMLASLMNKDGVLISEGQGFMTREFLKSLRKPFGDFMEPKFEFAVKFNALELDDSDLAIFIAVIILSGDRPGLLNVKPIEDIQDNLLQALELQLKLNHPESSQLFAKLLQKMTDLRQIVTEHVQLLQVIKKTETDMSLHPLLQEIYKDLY
Aryl hydrocarbon receptor (Homo sapiens), sequence (P35869 whole entry, looked up): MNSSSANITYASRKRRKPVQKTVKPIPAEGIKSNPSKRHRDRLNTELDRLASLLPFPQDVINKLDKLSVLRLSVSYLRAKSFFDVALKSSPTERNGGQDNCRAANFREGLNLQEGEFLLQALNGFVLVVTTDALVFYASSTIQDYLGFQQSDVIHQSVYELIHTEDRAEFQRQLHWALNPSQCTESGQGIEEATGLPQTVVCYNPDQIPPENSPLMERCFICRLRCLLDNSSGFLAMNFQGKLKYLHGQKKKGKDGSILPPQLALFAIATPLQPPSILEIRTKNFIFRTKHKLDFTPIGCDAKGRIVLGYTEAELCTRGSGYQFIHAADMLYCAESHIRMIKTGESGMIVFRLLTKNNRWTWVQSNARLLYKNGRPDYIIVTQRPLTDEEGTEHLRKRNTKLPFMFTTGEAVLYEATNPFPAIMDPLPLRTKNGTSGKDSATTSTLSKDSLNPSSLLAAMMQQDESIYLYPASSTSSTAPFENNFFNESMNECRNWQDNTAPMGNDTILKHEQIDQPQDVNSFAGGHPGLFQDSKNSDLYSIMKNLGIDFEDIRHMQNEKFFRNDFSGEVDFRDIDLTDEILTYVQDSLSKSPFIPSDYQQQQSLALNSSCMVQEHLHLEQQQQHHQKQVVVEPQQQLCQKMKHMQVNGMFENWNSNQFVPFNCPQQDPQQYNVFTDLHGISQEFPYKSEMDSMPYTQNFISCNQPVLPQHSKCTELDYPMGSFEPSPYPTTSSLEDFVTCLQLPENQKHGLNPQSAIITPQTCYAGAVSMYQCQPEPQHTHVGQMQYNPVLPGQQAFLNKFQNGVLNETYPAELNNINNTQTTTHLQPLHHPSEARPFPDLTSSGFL
Vitamin D3 receptor (Homo sapiens), sequence (P11473 whole entry, looked up): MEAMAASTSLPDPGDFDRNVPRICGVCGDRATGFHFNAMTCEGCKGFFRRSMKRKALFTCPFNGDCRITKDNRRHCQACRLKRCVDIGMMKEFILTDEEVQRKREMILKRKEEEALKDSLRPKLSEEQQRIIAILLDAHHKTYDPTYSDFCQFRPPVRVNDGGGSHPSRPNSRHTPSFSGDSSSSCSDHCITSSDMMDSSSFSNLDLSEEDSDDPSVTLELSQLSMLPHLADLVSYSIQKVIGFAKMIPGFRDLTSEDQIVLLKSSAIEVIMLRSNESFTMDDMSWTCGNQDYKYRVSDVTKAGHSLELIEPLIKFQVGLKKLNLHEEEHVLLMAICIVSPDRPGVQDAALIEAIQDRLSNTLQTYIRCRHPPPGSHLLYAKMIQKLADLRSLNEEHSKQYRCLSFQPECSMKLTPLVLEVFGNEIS
Bile acid receptor (Homo sapiens), sequence (Q96RI1 whole entry, looked up): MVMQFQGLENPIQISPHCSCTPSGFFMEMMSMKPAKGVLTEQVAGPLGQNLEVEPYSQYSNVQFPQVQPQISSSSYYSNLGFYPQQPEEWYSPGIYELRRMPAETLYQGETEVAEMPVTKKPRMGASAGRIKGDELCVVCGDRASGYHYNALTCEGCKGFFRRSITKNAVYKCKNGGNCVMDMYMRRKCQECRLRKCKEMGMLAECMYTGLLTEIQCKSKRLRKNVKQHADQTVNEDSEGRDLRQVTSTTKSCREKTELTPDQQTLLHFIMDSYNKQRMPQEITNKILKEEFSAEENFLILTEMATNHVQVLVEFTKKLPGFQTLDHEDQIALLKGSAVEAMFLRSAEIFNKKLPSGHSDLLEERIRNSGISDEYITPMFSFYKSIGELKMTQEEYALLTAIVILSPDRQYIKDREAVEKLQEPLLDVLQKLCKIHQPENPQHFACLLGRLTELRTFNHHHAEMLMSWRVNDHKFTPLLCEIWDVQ
Peroxisome proliferator-activated receptor delta (Homo sapiens), sequence (Q03181 whole entry, looked up): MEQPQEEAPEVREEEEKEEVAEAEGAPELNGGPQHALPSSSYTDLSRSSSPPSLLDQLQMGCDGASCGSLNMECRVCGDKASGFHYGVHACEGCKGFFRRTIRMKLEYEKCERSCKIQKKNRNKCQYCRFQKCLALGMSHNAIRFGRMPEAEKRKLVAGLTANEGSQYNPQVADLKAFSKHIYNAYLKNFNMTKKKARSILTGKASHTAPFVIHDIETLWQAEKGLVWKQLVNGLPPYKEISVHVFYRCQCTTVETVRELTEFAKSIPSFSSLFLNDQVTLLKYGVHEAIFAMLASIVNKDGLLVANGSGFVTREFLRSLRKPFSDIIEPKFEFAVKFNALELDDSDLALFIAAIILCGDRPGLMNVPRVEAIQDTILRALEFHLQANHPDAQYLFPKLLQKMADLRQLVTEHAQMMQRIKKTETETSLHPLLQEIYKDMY

Nc1nc(Cl)nc2c1ncn2[C@@H]1O[C@H](CO)[C@@H](O)[C@@H]1F
not listed: [13] | [14] | [15] | [16] | [17] | [18] | [19] | [20]
inactive: all other assays above

CCCC1C(CC)=CC(CC)=CN1c1ccccc1 (stereo unspecified)
active: [15] 54.5 µM
not listed: [3] | [7] | [9] | [12] | [17] | [18] | [19] | [20]
inactive: all other assays above

Cc1cc(O)c(C(C)C)cc1Cl
not listed: [5] | [12] | [13] | [14]
inactive: all other assays above

CC(C)(C)CC(C)(C)c1ccc(OCCO)cc1
inactive: [2] | [13] | [14] | [4] | [16] | [10] | [20]
active: [1] 33.5 µM and 30.5 µM

O=S1OCCO1
not listed: [3] | [5] | [8] | [10] | [17] | [18] | [19]
inactive: all other assays above

Cc1cc(C(=C2C=CC(=Nc3ccc(S(=O)(=O)O)cc3S(=O)(=O)O)C=C2)c2ccc(Nc3ccc(S(=O)(=O)O)cc3)cc2)ccc1N
not listed: [3] | [8] | [9] | [10] | [12] | [17] | [18] | [19]
inactive: all other assays above

COc1cc2c(cc1OC)-c1cc(=Nc3c(C)cc(C)cc3C)n(C)c(=O)n1CC2
inactive: [5] | [11] | [20]
active: [1] 26.6 µM | [2] 1.33 µM | [3] 29.8 µM | [14] 13.3 µM

Cc1c(C(=O)NN2CCCCC2)nn(-c2ccc(Cl)cc2Cl)c1-c1ccc(Cl)cc1
inactive: [1] | [2] | [3] | [10]
active: [16] 23.7 µM | [7] 23.7 µM | [9] 33.5 µM

C[C@]12CCC(=O)C=C1C=C[C@@H]1[C@@H]2CC[C@@]2(C)[C@H]1CC[C@@]21CCC(=O)O1
inactive: [1] | [2] | [3] | [4] | [5] | [6] | [7] | [8] | [18] | [11]
active: [15] 11.9 µM

O=C(O)c1cccc(O)c1
inactive: [1] | [2] | [13] | [14] | [4] | [15] | [16] | [5] | [6] | [7] | [10]

O=S(=O)(c1ccccc1)c1ccc(Cl)cc1
not listed: [3] | [4] | [5] | [10] | [15] | [19]
inactive: all other assays above

Nc1ccc(S(=O)(=O)O)cc1
not listed: [3] | [4] | [8] | [18] | [19]
inactive: all other assays above

Cc1cc(O)c2c(O)c3c(O)cccc3cc2c1
active: [2] 2.66 µM | [15] 11.9 µM
not listed: [8] | [10] | [12] | [13] | [14] | [18] | [20]
inactive: all other assays above

Cc1cc(OI)c(C(C)C)cc1-c1cc(C(C)C)c(OI)cc1C
inactive: [1] | [2] | [3] | [4] | [15] | [16] | [7] | [17] | [11]

COC(=O)Nc1nc2ccc(C(=O)c3cccs3)cc2[nH]1
active: [2] 3.76 µM
inactive: [1] | [3] | [4] | [5] | [10]

O=C(O)c1cccnc1C(=O)O
inactive: [1] | [3] | [13] | [14] | [4] | [5] | [6] | [7] | [17] | [9]
